Assay results published in PubChem BioAssay (NCI).
Compounds without any hit were thinned out: in the full panel of roughly 79,000, 15% have a hit. Calls of active or inactive are those of the source. Cut-off read from the data, not from the text of the source: active = growth inhibition above about 70%; inactive = the rest.

What was measured:
[1] = NCI Yeast Anticancer Drug Screen. Data for the rad52 strain (AID 147);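 note: 0% = growth of vehicle-treated control cultures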; conditions: S. cerevisiae rad52 mutant growth inhibition, active compounds read high
Method in brief: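 Yeast strain carrying a DNA damage repair alteration was exposed to test compounds. Growth inhibition was measured relative to vehicle-treated controls.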

[2] = NCI Yeast Anticancer Drug Screen. Data for the wt1 strain (AID 149);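 note: 0% = growth of vehicle-treated wt1 cultures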; conditions: S. cerevisiae wt1 strain (SPY 50644) growth inhibition, active compounds read high
Method in brief: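 wt1 strain grown with compound or vehicle; inhibition taken from the growth difference.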

[3] = NCI Yeast Anticancer Drug Screen. Data for the rad50EPP+ strain (AID 151);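 note: 0% = growth of vehicle-treated control cultures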; conditions: S. cerevisiae rad50 mutant strain, active compounds read high
Method in brief: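 Yeast strain carrying rad50 alteration (rad50EPP+) exposed to compounds; growth inhibition measured relative to vehicle-treated controls.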

[4] = NCI Yeast Anticancer Drug Screen. Data for the mgt1 strain (AID 153); conditions: S. cerevisiae mgt1 mutant growth inhibition, active compounds read high
Method in brief: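 Yeast mgt1 strain (DNA repair/cell-cycle alteration panel) exposed to compounds; growth inhibition measured relative to vehicle-treated controls.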

[5] = NCI Yeast Anticancer Drug Screen. Data for the rad50 strain (AID 155);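 note: 0% = growth of vehicle-only cultures of the same strain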; conditions: S. cerevisiae rad50 strain growth inhibition, active compounds read high
Method in brief: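 DNA repair mutant yeast, compound exposure, growth read-out; inhibition is taken relative to vehicle.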

[6] = NCI Yeast Anticancer Drug Screen. Data for the mec2-1 strain (AID 157); conditions: S. cerevisiae mec2-1 strain, active compounds read high
Method in brief: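 mec2-1 yeast strain, carrying an alteration in DNA damage repair or cell cycle control, was exposed to compounds; growth inhibition was measured relative to vehicle-treated controls.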

[7] = NCI Yeast Anticancer Drug Screen. Data for the sgs1 mgt1 strain (AID 161);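 note: 0% = growth of cultures given vehicle only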; conditions: S. cerevisiae sgs1 mgt1 strain, active compounds read high
Method in brief: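 Percent growth inhibition was derived by comparing compound-exposed mutant yeast with vehicle-exposed cultures. The strain carries alterations in DNA damage repair.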

[8] = NCI Yeast Anticancer Drug Screen. Data for the CLN2oe strain (AID 163);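 note: 0% = growth of vehicle-only control cultures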; conditions: S. cerevisiae CLN2oe strain, active compounds read high
Method in brief: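 Yeast cells carrying a defined cell-cycle control alteration were exposed to test compounds. Growth inhibition was scored against vehicle-treated control cultures.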

[9] = NCI Yeast Anticancer Drug Screen. Data for the cln2 rad14 strain (AID 165);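 note: 0% = growth equal to vehicle treated cultures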; conditions: S. cerevisiae cln2 rad14 strain, active compounds read high
Method in brief: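 Yeast carrying cln2 and rad14 alterations (cell cycle control and DNA damage repair) were exposed to compounds. Growth inhibition was measured against vehicle-treated controls.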

[10] = NCI Yeast Anticancer Drug Screen. Data for the bub3 strain (AID 167); conditions: S. cerevisiae bub3 mutant strain, active compounds read high
Method in brief: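 In this screen, a yeast mutant lacking normal mitotic checkpoint function is challenged with compound. Relative growth versus vehicle gives the inhibition value.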

[11] = NCI Yeast Anticancer Drug Screen. Data for the mlh1 strain (AID 171);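 note: 0% = growth of vehicle-treated control cultures of the same strain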; conditions: S. cerevisiae mlh1 strain growth inhibition, active compounds read high
Method in brief: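 Yeast carrying a defined genetic alteration in DNA damage repair or cell cycle control were exposed to test compounds. Growth inhibition was measured relative to vehicle-treated controls.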

[12] = NCI Yeast Anticancer Drug Screen. Data for the sgs1 strain (AID 173);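 note: 0% = growth of vehicle-only control cultures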; conditions: S. cerevisiae sgs1 mutant, active compounds read high
Method in brief: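 Yeast mutant strains carrying defined defects in DNA damage repair or cell cycle control were exposed to test compounds. Growth inhibition was scored against vehicle-treated controls.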

[13] = NCI Yeast Anticancer Drug Screen. Data for the mlh1 rad18 strain (AID 175); conditions: S. cerevisiae mlh1 rad18 strain growth inhibition, active compounds read high
Method in brief: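 Growth inhibition of the yeast strain was measured after compound exposure and expressed relative to vehicle-treated controls. The strain carries defined defects in DNA damage repair.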

[14] = NCI Yeast Anticancer Drug Screen. Data for the rad18 strain (AID 177); conditions: S. cerevisiae rad18 mutant growth inhibition, active compounds read high
Method in brief: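 Yeast carrying a defined DNA damage repair alteration were exposed to compounds. Growth inhibition was expressed relative to vehicle-treated controls.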

[15] = NCI Yeast Anticancer Drug Screen. Data for the rad14 strain (AID 159);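 note: 0% = growth of vehicle-treated control cultures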; conditions: S. cerevisiae rad14 strain growth inhibition, active compounds read high
Method in brief: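 DNA repair-defective yeast, compound-exposed; % growth inhibition derived by comparison with vehicle-treated controls.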

[16] = NCI Yeast Anticancer Drug Screen. Data for the wt2 strain (AID 169);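 note: 0% = growth of vehicle-treated yeast cultures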; conditions: S. cerevisiae wt2 strain growth inhibition, active compounds read high
Method in brief: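 Yeast cells were exposed to test compounds, and growth inhibition was measured relative to vehicle-treated controls.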

[17] = at 5.0 µM (retest, dose inferred, filed as 0.5)
[18] = at 50.0 µM (retest, dose inferred, filed as 5.0)

Measured: growth inhibition

CCn1c(O)c(C=Nc2ccccc2)s/c1=N/Nc1nc(-c2ccccc2)cs1
active: [3]; at 100.0 µM 74% | [10]; [18] 74% | [10]; at 50.0 µM 75.5%
inactive: [1]; at 1.2 µM 12% | [1]; at 3.7 µM 5% | [1]; at 11.0 µM 10% | [1]; at 33.0 µM 4% | [1]; at 100.0 µM 20% | [2]; at 1.2 µM -87% | [2]; at 3.7 µM -1% | [2]; at 11.0 µM 0% | [2]; at 33.0 µM 0% | [2]; at 100.0 µM -3% | [3]; at 1.2 µM 7% | [3]; at 3.7 µM 19% | [3]; at 11.0 µM 32% | [3]; at 33.0 µM 54% | [4]; at 1.2 µM 0% | [4]; at 3.7 µM 10% | [4]; at 11.0 µM 18% | [4]; at 33.0 µM 21% | [4]; at 100.0 µM 24% | [5]; at 1.2 µM -2% | [5]; at 3.7 µM 6% | [5]; [17] -12% | [5]; at 11.0 µM 14% | [5]; at 33.0 µM 15% | [5]; [18] 12% | [5]; at 50.0 µM 41.7% | [5]; at 100.0 µM 11% | [6]; at 1.2 µM -6% | [6]; at 3.7 µM -1% | [6]; [17] -25% | [6]; at 11.0 µM -1% | [6]; at 33.0 µM -1% | [6]; [18] 11% | [6]; at 50.0 µM 23.8% | [6]; at 100.0 µM 2% | [7]; [17] -7% | [7]; [18] 27% | [7]; at 50.0 µM 43.5% | [8]; at 1.2 µM -6% | [8]; at 3.7 µM -11% | [8]; at 11.0 µM -7% | [8]; at 33.0 µM -9% | [8]; at 100.0 µM 17% | [9]; [17] -1% | [9]; [18] 15% | [9]; at 50.0 µM 25.3% | [10]; at 1.2 µM -5% | [10]; at 3.7 µM -3% | [10]; [17] -14% | [10]; at 11.0 µM -4% | [10]; at 33.0 µM 12% | [10]; at 100.0 µM 50% | [11]; at 1.2 µM -2% | [11]; at 3.7 µM 3% | [11]; at 11.0 µM 3% | [11]; at 33.0 µM 4% | [11]; at 100.0 µM 12% | [12]; at 1.2 µM -10% | [12]; at 3.7 µM 7% | [12]; at 11.0 µM 13% | [12]; at 33.0 µM 22% | [12]; at 100.0 µM 36% | [13]; [17] -10% | [13]; [18] 25% | [13]; at 50.0 µM 61.8% | [14]; at 1.2 µM -3% | [14]; at 3.7 µM -3% | [14]; at 11.0 µM -5% | [14]; at 33.0 µM 9% | [14]; at 100.0 µM -12%

CNC(=O)OCc1c(COC(=O)NC)c(-c2ccc(Cl)cc2)n2c1CCC2
inactive: [1]; at 1.2 µM -19% | [1]; at 3.7 µM -31% | [1]; at 11.0 µM -28% | [1]; at 33.0 µM -22% | [1]; at 100.0 µM 69% | [2]; at 1.2 µM -37% | [2]; at 3.7 µM -31% | [2]; at 11.0 µM -43% | [2]; at 33.0 µM -47% | [3]; at 1.2 µM -21% | [3]; at 3.7 µM -23% | [3]; at 11.0 µM -16% | [3]; at 33.0 µM -25% | [3]; at 100.0 µM -26% | [5]; at 1.2 µM -34% | [5]; at 3.7 µM -42% | [5]; [17] 21% | [5]; at 11.0 µM -40% | [5]; at 33.0 µM -30% | [5]; [18] 11% | [5]; at 50.0 µM 56.3% | [6]; at 1.2 µM -55% | [6]; at 3.7 µM -41% | [6]; [17] 0% | [6]; at 11.0 µM -37% | [6]; at 33.0 µM -36% | [6]; [18] 6% | [6]; at 50.0 µM 44.7% | [15]; at 1.2 µM -34% | [15]; at 3.7 µM -31% | [15]; at 11.0 µM -39% | [15]; at 33.0 µM 2% | [7]; [17] 33% | [7]; [18] 69% | [7]; at 50.0 µM 57.5% | [8]; at 1.2 µM -21% | [8]; at 3.7 µM -1% | [8]; at 11.0 µM -9% | [8]; at 33.0 µM -6% | [9]; [17] 30% | [9]; [18] 38% | [10]; at 1.2 µM -53% | [10]; at 3.7 µM -69% | [10]; [17] 36% | [10]; at 11.0 µM -55% | [10]; at 33.0 µM -17% | [10]; [18] 33% | [10]; at 50.0 µM 23% | [16]; at 1.2 µM -31% | [16]; at 3.7 µM -11% | [16]; at 11.0 µM -26% | [16]; at 33.0 µM -10% | [11]; at 1.2 µM -61% | [11]; at 3.7 µM -93% | [11]; at 11.0 µM -67% | [11]; at 33.0 µM 10% | [12]; at 1.2 µM -11% | [12]; at 3.7 µM -28% | [12]; at 11.0 µM -41% | [12]; at 33.0 µM -23% | [13]; [17] 4% | [13]; [18] 5% | [14]; at 1.2 µM -28% | [14]; at 3.7 µM -30% | [14]; at 11.0 µM -53% | [14]; at 33.0 µM -42%
active: [2]; at 100.0 µM 84% | [5]; at 100.0 µM 97% | [6]; at 100.0 µM 87% | [15]; at 100.0 µM 98% | [8]; at 100.0 µM 94% | [9]; at 50.0 µM 84% | [10]; at 100.0 µM 94% | [16]; at 100.0 µM 97% | [11]; at 100.0 µM 98% | [12]; at 100.0 µM 89% | [13]; at 50.0 µM 74.3% | [14]; at 100.0 µM 97%

CCCCCCC(O)CNCc1ccnc2ccc(OC)cc12 (stereo unspecified)
active: [5]; at 50.0 µM 76.8% | [7]; at 50.0 µM 83.5% | [9]; at 50.0 µM 72.2% | [10]; at 50.0 µM 83.7%
inactive: [1]; at 1.2 µM 5% | [1]; at 3.7 µM 12% | [1]; at 11.0 µM 22% | [1]; at 33.0 µM 35% | [1]; at 100.0 µM 52% | [2]; at 1.2 µM 2% | [2]; at 3.7 µM 9% | [2]; at 11.0 µM 4% | [2]; at 33.0 µM 8% | [2]; at 100.0 µM 18% | [3]; at 1.2 µM 1% | [3]; at 3.7 µM 2% | [3]; at 11.0 µM 4% | [3]; at 33.0 µM 0% | [3]; at 100.0 µM 2% | [5]; at 1.2 µM 5% | [5]; at 3.7 µM 13% | [5]; [17] 8% | [5]; at 11.0 µM 11% | [5]; at 33.0 µM 31% | [5]; [18] 51% | [5]; at 100.0 µM 54% | [6]; at 1.2 µM 4% | [6]; at 3.7 µM 13% | [6]; [17] 7% | [6]; at 11.0 µM 15% | [6]; at 33.0 µM 29% | [6]; [18] 43% | [6]; at 50.0 µM 53.4% | [6]; at 100.0 µM 46% | [15]; at 1.2 µM 13% | [15]; at 3.7 µM 32% | [15]; at 11.0 µM 33% | [15]; at 33.0 µM 33% | [15]; at 100.0 µM 49% | [7]; [17] 23% | [7]; [18] 61% | [8]; at 1.2 µM 9% | [8]; at 3.7 µM 12% | [8]; at 11.0 µM 39% | [8]; at 33.0 µM 49% | [8]; at 100.0 µM 56% | [9]; [17] 14% | [9]; [18] 43% | [10]; at 1.2 µM 1% | [10]; at 3.7 µM 8% | [10]; [17] 20% | [10]; at 11.0 µM 24% | [10]; at 33.0 µM 44% | [10]; [18] 63% | [10]; at 100.0 µM 63% | [16]; at 1.2 µM 4% | [16]; at 3.7 µM 8% | [16]; at 11.0 µM 9% | [16]; at 33.0 µM 14% | [16]; at 100.0 µM 28%
